Source: PubChem BioAssay (EPA / NIEHS)
Calls of active or inactive are those of the source. How the source made its calls: active means hit-call score of the fitted dose curve at least 0.9, where 1 is the maximum; inactive means score below 0.9.

Assay: ATG_TA_CIS: Attagene CIS-FACTORIAL HepG2 Assay for human TA Basal Promoter (AID 2282964)
Conditions: HepG2 Attagene CIS-factorial TA basal promoter reporter; actives raise or lower the signal
Method: ATG_CIS is a cell-based, multiplexed-readout assay that uses HepG2, a human liver cell line, with measurements taken at 24 hours after chemical dosing in a 24-well plate.ATG_TA_CIS is one of 52 assay component(s) measured or calculated from the ATG_CIS assay. It is designed to make measurements of mRNA induction, a form of inducible reporter, as detected with fluorescence intensity signals by Reverse transcription polymerase chain reaction (RT-PCR) and Capillary electrophoresis technology.Data from the assay component ATG_TA_CIS was analyzed into 1 assay endpoint. This assay endpoint, ATG_TA_CIS, was analyzed with bidirectional fitting relative to DMSO as the negative control and baseline of activity. Using a type of inducible reporter, measures of mRNA for gain or loss-of-signal activity can be used to understand the background control at the transcription factor-level as they relate to the gene . Furthermore, this assay endpoint can be referred to as a secondary readout, because this assay has produced multiple assay endpoints where this one serves a background control function. To generalize the intended target to other relatable targets, this assay endpoint is annotated to the background measurement intended target family, where the subfamily is internal marker.
Human liver HepG2 cells are transiently transfected with multiple reporter transcription units (MRTUs) in 6-well plates using FuGene 6 reagent (Roche; 3 ml FuGene/1 mg DNA). The MRTU constructs are regulated by a cis-regulating element (promoter). […] A major difference between the CIS and TRANS system is that in CIS activities of endogenous TFs are measured, whereas the TRANS assay evaluates changes in activities of exogenous, chimeric NR-Gal4 proteins. […] At the end of 24 hour incubation, total RNA was isolated using TriZol reagent (Invitrogen). The isolated RNA is then reverse-transcribed using oligo(dT) primer and Mo-MLV reverse transcriptase (Invitrogen) with DNAse I (Ambion) treatment for 30 min. The one-tenth of the produced cDNA was amplified by PCR using Taq DNA polymerase (Invitrogen) and two reporter sequence-specific primers. The PCR products were fluorescently labeled by primer extension with 6-arboxyfluorescein (6-FAM) 5'-labeled reporter sequence-specific primer (2 min at 95 C, 20 s at 68 C and 10 min at 72 C) and these products were digested with 5U of HpaI (New England Biolabs) for 2h at 37 C. The fragments were purified using Qiaquick PCR columns (Qiagen), analyzed on an ABI 3130xL genetic analyzer (Applied Biosystems) with peak positions identified by using a set of X-rhodamine (ROX)-labeled MapMarker1000 molecular weight standards (BioVentures). The raw capillary electrophoresis data was processed using Attagraph software (Attagene).

Row | Compound | outcome | AC50
1 | CCCCCOC(=O)CCC | inactive | –
2 | COC(=O)Cc1cccc2ccccc12 | inactive | –
3 | Cc1ccccc1C=O | inactive | –
4 | C=C(C)C1CCC(C)CC1O (stereo not given) | inactive | –
5 | O=C(Cl)c1cccc(C(=O)Cl)c1 | inactive | –
6 | OC1C(O)C(O)C(O)C(O)C1O (stereo not given) | inactive | –
7 | O=C(O)c1ccc(C(=O)O)cc1 | inactive | –
8 | CCCCCCOC(=O)CCCCC | inactive | –
9 | Cc1ccc2sc3cccc(C)c3c2c1 | inactive | –
10 | COc1ccnc(CS(=O)c2nc3cc(OC(F)F)ccc3[nH]2)c1OC (stereo not given) | inactive | –
11 | O=[N+]([O-])c1ccc(Nc2ccc(Nc3ccccc3)c(S(=O)(=O)O)c2)c([N+](=O)[O-])c1 | inactive | –
12 | C=O | inactive | –
13 | O=C[C@@H](O)[C@H](O)[C@H](O)CO | inactive | –
14 | CCCC(=O)OCCC(C)CCC=C(C)C (stereo not given) | inactive | –
15 | CCCCCCCCCCCCCC(=O)O | inactive | –
16 | CN(C)c1ccc(O)c2c1C[C@H]1C[C@H]3[C@H](N(C)C)C(=O)C(C(N)=O)=C(O)[C@@]3(O)C(=O)C1=C2O | inactive | –
17 | COCCOCCOCCOCCOCCO | inactive | –
18 | O=Nc1ccc(Nc2ccccc2)cc1 | inactive | –
19 | CCCCCNCCCCC | inactive | –
20 | CCOc1ccccc1OCC | inactive | –

Row | Compound | outcome | AC50
21 | CC(C)=CCCC(C)CC=O (stereo not given) | inactive | –
22 | Clc1cccc(Cl)n1 | inactive | –
23 | CCCCCCCCCCCCN(CCCCCCCCCCCC)CCCCCCCCCCCC | inactive | –
24 | O=c1oc(=O)c2cc3c(=O)oc(=O)c3cc12 | inactive | –
25 | c1ccc(CCCc2ccccn2)cc1 | inactive | –
26 | C=CCOC(=O)CCC1CCCCC1 | inactive | –
27 | CC(C)C1CCC(O)CC1 (stereo not given) | inactive | –
28 | O=C(O)c1snc(Cl)c1Cl | inactive | –
29 | CCCCCCCCCCCCN | inactive | –
30 | CCCCCCC#CC(=O)OC | inactive | –
31 | Sc1nc(S)nc(S)n1 | inactive | –
32 | COc1nc(C)nc(N)n1 | inactive | –
33 | NC(=O)NC1NC(=O)NC1=O (stereo not given) | inactive | –
34 | Cc1ccc(S)cc1 | inactive | –
35 | O=C(O)c1cccc(C(F)(F)F)c1 | inactive | –
36 | CN(C)CCCN | inactive | –
37 | Cc1ccc(C=O)cc1 | inactive | –
38 | CC(=O)C(=O)O | inactive | –
39 | CC1=CCC(O)(C(C)C)CC1 (stereo not given) | inactive | –
40 | C=CC(C)(O)CCC=C(C)CCC=C(C)C (stereo not given) | – | 146 µM (active)
